# Data published in ChEMBL document CHEMBL4513216, “Probing the Open Global Health Chemical Diversity Library for Multistage-Active Starting Points for Next-Generation Antimalarials” (ACS Infect Dis, 2020).
# The campaign covered roughly 69,000 compounds. About 8,600 (12%) showed an effect of 50% or more. The entries come from a sample that favours strong results as a whole.
# Tested on: Plasmodium berghei
# Assay: Screen against P. berghei liver stage (PbLuc), transformed with Luciferase, at 10uM
# Format: functional, HepG2
# Details: tested at 10 uM
row,SMILES,INHIBITION [%]
1,Cc1cc(NC(=O)N2CCN(C)CC2C)n(C)n1 (stereo unspecified),40.5
2,CO[C@H]1CN(C(C)C)C[C@@H]1NC(=O)Nc1cccc(SC)c1,12.6
3,COc1cccc(OCC2CCCN(C(=O)CCCn3cccn3)C2)c1 (stereo unspecified),16.9
4,Cc1ccc(C)c(CN2CCOC(c3noc(C)n3)C2)c1 (stereo unspecified),8.53
5,Fc1ccc(CN2C[C@@H](OCc3ccccn3)[C@H]3COC[C@H]32)cc1,43.9
6,O=C(c1ccco1)N1CCOCC2(C1)CN(c1ccccn1)C(=O)CO2 (stereo unspecified),22.4
7,CNCc1cn(C2CCN(CCC(C)c3ccccc3)CC2)nn1 (stereo unspecified),3.06
8,Cc1nnc2n1CC(CNc1ncnc3ccccc13)CC2 (stereo unspecified),22
9,O=C1OCCN1CC(=O)N1C[C@@H]2CC[C@H]1CN(C(=O)c1ccccn1)C2,44.8
10,COc1cc(CNCC(O)c2cccc(F)c2)cc2c1OCO2 (stereo unspecified),44.1
11,O=C(Nc1ccccc1)N1C2CCC(O)(CC2)C1CO (stereo unspecified),44.9
12,CCc1ccccc1OCCCN(C)C(=O)C1CCCN1C(N)=O (stereo unspecified),-40.4
13,CC(C)c1nc(C2CCCN2C(=O)c2cc(Cl)c[nH]2)no1 (stereo unspecified),6.09
14,O=C(c1ccncc1)N1CCC2(CC1)CCN(Cc1ccccn1)C2=O,14.6
15,COCCN1CCC2(CC1)CN(Cc1cccc(C)n1)C(=O)CO2,7.53
16,Cc1ccc(NC2CCN(C(=O)Cn3nc(C)cc3C)CC2)nn1,3.81
17,CC1CCN(CC(O)CN2CCn3c(nnc3C3CC3)C2)CC1 (stereo unspecified),12.3
18,COc1cc(C)nc(N2CCN(C(=O)COCC3CC3)CC2)n1,23.295
19,CC(CC#N)N(C)Cc1ccccc1Cl (stereo unspecified),38.5
20,CCCc1n[nH]c(C2CN(Cc3nnc(C4CC4)n3C)CCO2)n1 (stereo unspecified),50.1
21,COc1cccc(C2CCCN2Cc2nnnn2C2CC2)c1 (stereo unspecified),51.6
22,Cc1nc2c(c(N3CCCOCC3)n1)CCN(c1nccs1)CC2,41.1
23,Cc1ccccc1-c1noc(-c2ccc(NCC3COCCO3)nc2)n1 (stereo unspecified),32.3
24,O=C(COc1cccc(F)c1)N1C[C@@H](CN2CCCC2)C[C@H](CO)C1,-1.315
25,CCCN(CCc1ccccn1)C(=O)Cn1cc(C)cn1,78.8
26,O=C(c1ccnc(N2CCOC(c3ccc(Cl)cc3)C2)c1)N1CCCC1 (stereo unspecified),73.5

row,SMILES,INHIBITION [%]
1,CN(Cc1ccco1)[C@@H]1CN(Cc2ccc(F)cc2)C[C@@H]2CCCO[C@@H]21,31.8
2,CN(CC(=O)Nc1ccncc1)CC1CCCN1c1cccnn1 (stereo unspecified),41.4
3,NC(=O)c1cc(-n2cc(-c3cccc(C(=O)O)c3)cn2)cs1,5.17
4,COCCNC(=O)Cn1ccc2ccc(F)cc21,17.1
5,O=C(CSC1=NS(=O)(=O)c2cc(F)ccc2N1)Nc1ccc(Cl)c(Cl)c1,57.3
6,Cc1ccc(NC2CCN(C(=O)CCNc3ncccn3)CC2)nn1,-24.2
7,CN(CCCNC(=O)C1CCCN(C(N)=O)C1)S(C)(=O)=O (stereo unspecified),19.8
8,CC(C)CCn1[nH]c(CNc2ccc(Cl)cc2)nc1=O,40
9,O=C(C1CCCCC1)N1CCCC([C@@H]2C[C@H](C(F)F)n3ncnc3N2)C1 (stereo partly specified),25.26
10,O=C(NCCn1ccnc1)NCC(c1ccco1)N1CCCC1 (stereo unspecified),-14
11,Cn1cc(C2COC3(CCN(C(=O)c4ccsc4)CC3)C2)cn1 (stereo unspecified),69.5
12,CC(C)=CCN1CCN(Cc2cccc(C)n2)CC1CCO (stereo unspecified),67.4
13,COc1ccc(C2=CCN(C(=O)C3CCCN(C(C)=O)C3)CC2)cc1 (stereo unspecified),1.78
14,CCn1cnnc1C1CCN(C(=O)c2ccc3ccccc3n2)CC1,26.4
15,Cc1cc(NC(=O)NCc2cccnc2OC2CCCC2)n(C)n1,50.3
16,O=C(c1cncs1)N1CCOC(c2cc(CCO)[nH]n2)C1 (stereo unspecified),-4.5
17,Cn1cc(S(=O)(=O)NC(=O)C2(c3ccccc3)CCC2)cn1,2.97
18,Cc1ccc(CC(=O)N2CCCC(c3cc(C(N)=O)[nH]n3)C2)cn1 (stereo unspecified),39.35
19,CC(=O)N1CCC(Cc2cnc(-c3c(C)nn(C)c3C)cn2)C1 (stereo unspecified),33.5
20,COc1cccc(CC(=O)N2CCc3nc(C(N)=O)sc3CC2)c1,-16.9
21,COc1c(CNCCNC(=O)c2ccc(C)c(F)c2)c(C)nn1C,11.2
22,CN(Cc1ccc([S+](C)[O-])cc1)c1ccc(C(F)(F)F)cn1 (stereo unspecified),52.2
23,CCCC1(CO)CCCN(C(=O)CN2CCN(CC)CC2)C1 (stereo unspecified),17.4
24,CCOc1cccc(C(=O)N2CCC(c3n[nH]c(C4CC4)n3)CC2)c1,11.2
25,COc1ccc(NC(=O)Nc2c(O)c3ccccc3oc2=O)cc1,33.6
